Screening data deposited in PubChem BioAssay by National Center for Advancing Translational Sciences (NCATS).
ELG1 DNA repair: blocks ELG1-dependent DNA repair in HEK293T cells. HEK293T ELG1-luciferase reporter, luminescence, 16 h; DNA damage induced by 5-fluorouridine. Potency, µM (series often up to 46.1 µM), for the others: at the highest dose activity change, negative = inhibition, actives largely listed as inhibitors. hit rate 2.3% among 330,000. AID 504467; note: nearly all actives have a fitted effect of over 55% in size
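Luminescence from the luciferase reporter, measured 30 min after ONE-Glo reagent at room temperature, was the read-out. Beforehand, 2,000 cells per well were exposed for 16 hr at 37 °C to 5-fluorouridine together with compound or vehicle.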
DT40 TDP1 CPT: DT40-hTDP1 cell growth loss with CPT | chicken DT40 Tdp1-/-;hTDP1 cells + 20 nM CPT, ATP luminescence, 48 h | hit rate 12% among 420,000 | Potency, µM (doses to about 46.2 µM), without a hit: at the top dose activity change, negative = growth inhibition, most hits filed as inhibitors; note: nearly all actives have a fitted effect of over 55% in size
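Chicken DT40 Tdp1-/- cells complemented with human TDP1, 400 cells/well, exposed to compounds plus 20 nM camptothecin for at least 48 h at 37 C; viability read as ATP content by CellTiter-Glo luminescence.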
ALOX12 inh: inhibitors of human 12S-lipoxygenase ALOX12. P18054. purified 12hLO, xylenol orange hydroperoxide absorbance. Potency, µM (top dose mostly 108 µM), for the others: at the top dose activity change, negative = inhibition, usual class: inhibitors. hit rate 1.1% among 580,000. AID 1671190
Target sequence (P18054 whole entry, looked up): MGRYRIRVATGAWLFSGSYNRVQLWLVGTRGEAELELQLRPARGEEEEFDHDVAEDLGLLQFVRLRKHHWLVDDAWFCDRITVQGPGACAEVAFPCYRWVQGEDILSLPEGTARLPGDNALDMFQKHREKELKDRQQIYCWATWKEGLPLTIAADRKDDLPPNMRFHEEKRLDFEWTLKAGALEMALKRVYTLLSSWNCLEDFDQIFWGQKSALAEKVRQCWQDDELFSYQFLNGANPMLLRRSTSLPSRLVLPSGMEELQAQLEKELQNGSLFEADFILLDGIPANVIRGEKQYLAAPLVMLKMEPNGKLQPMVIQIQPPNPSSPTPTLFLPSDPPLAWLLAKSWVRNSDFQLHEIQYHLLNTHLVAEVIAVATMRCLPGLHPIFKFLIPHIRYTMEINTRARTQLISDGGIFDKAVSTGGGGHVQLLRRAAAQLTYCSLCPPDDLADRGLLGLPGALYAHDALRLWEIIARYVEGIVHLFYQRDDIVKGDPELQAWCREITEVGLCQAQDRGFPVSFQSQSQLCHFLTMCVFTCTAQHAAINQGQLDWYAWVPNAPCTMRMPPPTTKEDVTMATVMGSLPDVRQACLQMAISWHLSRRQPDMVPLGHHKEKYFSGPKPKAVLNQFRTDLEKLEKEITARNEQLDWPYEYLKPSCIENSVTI
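Purified human 12hLO (150 nM final) in 25 mM Hepes, 0.01% Triton X-100, pH 7.0 was preincubated 15 min at room temperature with compound. Then 40 uM arachidonic acid was added, 30 min. Hydroperoxide was read by Fe-XO absorbance ratio 573/405 nm.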
Gal4-VP16 FLuc: inhibits Gal4-VP16 luciferase reporter, ROR gamma counter-screen. AID 2546. hit rate 3.5% among 310,000. Potency, µM (series often up to 53.6 µM), without a hit: at the highest dose activity, negative = inhibition, most hits filed as inhibitors. Drosophila S2 Gal4-VP16 UAS-luciferase, luminescence, 20 h;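 note: Gal4-VP16 expression switched on by copper sulfate through the metallothionein promoter; nearly all actives have a fitted effect of over 50% in size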
RORgamma inh: inhibitors of mouse ROR gamma transcriptional activity; P51450; Drosophila S2 Gal4-RORgamma UAS-luciferase reporter, 20 h; Potency, µM (series often up to 53.6 µM), inactives show at the top dose activity change, negative = inhibition, most hits filed as inhibitors; hit rate 5.4% among 310,000; AID 2551; note: nearly all actives have a fitted effect of over 60% in size
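Stable Schneider cell line, Gal4 DNA-binding domain fused to ROR gamma, UAS-luciferase. Cmpd 1 hr RT → CuSO4 700 uM final → 20 hr RT → luciferase reagent 10 min → luminescence.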
DT40 TDP1 no CPT: qHTS for Inhibitors of human tyrosyl-DNA phosphodiesterase 1 (TDP1): qHTS in cells in absence of CPT. DT40 Tdp1-/- hTDP1 cells, no CPT, ATP luminescence, 48 h. Potency, µM (doses to about 46.2 µM), for inactives: at the highest dose activity change, negative = growth inhibition, actives largely listed as inhibitors. hit rate 15% among 420,000; note: nearly all actives have a fitted effect of over 55% in size
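DT40 Tdp1-/-;hTDP1 cells, no CPT (DMSO vehicle only), 400 cells/well; compounds pin-transferred; ≥48 hr, 37 °C; CellTiter-Glo 30 min RT dark, luminescence read.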
The depositor's hits bear a star; [ ] = another dose, or the depositor's remark. Compounds with a hit are over-represented: about 15% of the library has one in this group of screens. Calls come from the whole dose curve; as a rule, active = well fitted curve in the direction sought with a large enough effect; inconclusive = small, poorly fitted or top-dose-only effect, or another doubt; inactive = no such curve, though single readings can be large; an effect the other way counts as inactive or inconclusive. % is set by controls: 0 for no effect and ±100 for the full control effect; potency is the fitted concentration of half-maximal effect.

`CCC1=NN(C(=O)c2ccc(Cl)cc2)C(O)(c2ccccc2)C1` (stereo not drawn) gave ELG1 DNA repair -18%, DT40 TDP1 CPT 23µM*, ALOX12 inh -8%, Gal4-VP16 FLuc 10µM*, RORgamma inh inconclusive and DT40 TDP1 no CPT inconclusive.
For COc1ccc(CC2C(=O)NC(C)C(=O)N(C)C3Cc4ccc(cc4)Oc4cc(ccc4O)CC(C(=O)NC(C)C(=O)NC(C)C(=O)N2C)N(C)C3=O)cc1 (stereo not drawn) the results were DT40 TDP1 CPT 0.018µM*, ALOX12 inh -24% and DT40 TDP1 no CPT 0.16µM*.
Cc1cc(C(=O)CSc2nc3ccccc3o2)c(C)n1CC(F)(F)F was read as ALOX12 inh -4%.
COc1ccccc1CN(C)C(=O)NCc1ccccc1S(=O)(=O)N1CCCCC1 was read as ALOX12 inh 40%.
COc1ccccc1CNC(=O)c1c(-c2ccccc2)nn(-c2ccccc2)c1C was read as ELG1 DNA repair inconclusive, DT40 TDP1 CPT inconclusive, ALOX12 inh 0%, Gal4-VP16 FLuc 4%, RORgamma inh -1% and DT40 TDP1 no CPT 15µM*.
O=C(CNc1cccc(S(=O)(=O)N2CCOCC2)c1)N1CCN(C(=O)c2cccs2)CC1 was read as ALOX12 inh 6%.
COCC1CN(C2CCC2)CC12CCN(C(=O)c1nccn1C)CC2 (stereo not drawn) was read as ALOX12 inh 44%.
Screening Oc1ccccc1NCC(O)Cn1ccc2ccccc21 (stereo not drawn) returned ELG1 DNA repair inconclusive, DT40 TDP1 CPT 16µM*, ALOX12 inh inconclusive, Gal4-VP16 FLuc 0%, RORgamma inh 9% and DT40 TDP1 no CPT 21µM*.
For CCC[C@@H](CN1CCC[C@H]1CN1C(N)=NC[C@H]1CC(C)C)N1C[C@@H]([C@H](C)CC)N(CCCC2CCCC2)C1=N the results were ELG1 DNA repair -2%, DT40 TDP1 CPT 21µM*, ALOX12 inh inconclusive and DT40 TDP1 no CPT 16µM*.
For CCNc1nc(NCC)nc(N/N=C/c2ccc(O)c(O)c2)n1 the results were ELG1 DNA repair inconclusive, DT40 TDP1 CPT 23µM*, ALOX12 inh -6%, Gal4-VP16 FLuc -20%, RORgamma inh inconclusive and DT40 TDP1 no CPT -4%.
Screening FC(F)(F)c1nnc(N2CCN(c3ccc(Cl)cc3)CC2)s1 returned ELG1 DNA repair 0%, DT40 TDP1 CPT 0%, ALOX12 inh 101%, Gal4-VP16 FLuc inconclusive, RORgamma inh 22% and DT40 TDP1 no CPT -6%.
Screening CCn1cc(C(=O)NCCC(C)C)c(=O)c2cc(S(=O)(=O)N3CCCCC3)ccc21 returned ELG1 DNA repair 7%, DT40 TDP1 CPT 23µM*, Gal4-VP16 FLuc 2%, RORgamma inh 0% and DT40 TDP1 no CPT inconclusive.
Screening O=C(/C=C/c1ccc(-c2ccccc2[N+](=O)[O-])o1)c1ccccc1 returned ELG1 DNA repair inconclusive, DT40 TDP1 CPT inconclusive, ALOX12 inh -9%, Gal4-VP16 FLuc 0%, RORgamma inh 26% and DT40 TDP1 no CPT 23µM*.
Screening CN1C(=O)C2(CCN(Cc3cccc4ccccc34)C2)c2ccccc21 (stereo not drawn) returned ALOX12 inh -10%[176 µM].
For Cc1onc(-c2ccccc2Cl)c1C(=O)NC(=S)Nc1ccc(C(C)C)cc1 the results were ELG1 DNA repair 0%, DT40 TDP1 CPT -22%, ALOX12 inh 0%, Gal4-VP16 FLuc inconclusive, RORgamma inh 1.8µM* and DT40 TDP1 no CPT inconclusive.
`FC(F)(F)c1cccc(CNCc2cccc(C(F)(F)F)c2)c1` gave ALOX12 inh 3%.
For COc1cccc(CNCc2c(C(=O)O)c(C)n(Cc3cc(C)ccc3C)c2C)c1OC the results were ALOX12 inh -13%.
`Cc1ccc(CSC(Nc2ccc(F)cc2)=C(C#N)C#N)cc1` gave ELG1 DNA repair inconclusive, DT40 TDP1 CPT 3.7µM*, ALOX12 inh inconclusive, Gal4-VP16 FLuc 25µM*, RORgamma inh inconclusive and DT40 TDP1 no CPT 3.3µM*.
`Cc1ccccc1S(=O)(=O)N1CCCC(Cc2noc(-c3cnccn3)n2)C1` (stereo not drawn) gave ALOX12 inh 37%.
`O=C(Nc1nnc(-c2ccc(Cl)cc2)o1)c1nc2ccccc2s1` gave ELG1 DNA repair 37%, DT40 TDP1 CPT inconclusive, ALOX12 inh -29%, Gal4-VP16 FLuc 4.5µM*, RORgamma inh 4.5µM* and DT40 TDP1 no CPT 21µM*.
For CCn1c(SCC(=O)Nc2ccc(NC(=O)c3ccco3)cc2)nnc1-c1cccs1 the results were DT40 TDP1 CPT -26%, ALOX12 inh 0% and DT40 TDP1 no CPT -11%.
C#CCOCCOCCOCCNc1nc(N2CCN(C(=O)CCCCCCCCCCNC(=O)[C@H](CO)n3cc(CCCSC)nn3)CC2)nc(N2CCN(C(=O)CCCCCCCCCCNC(=O)[C@H](CCCN=C(N)N)n3cc(C[C@@H](C)CC)nn3)CC2)n1 was read as ELG1 DNA repair -21%, DT40 TDP1 CPT inconclusive and DT40 TDP1 no CPT 23µM*.
`O=C(c1ccc(=O)oc1)N1CCCc2ccccc21` gave ELG1 DNA repair inconclusive, DT40 TDP1 CPT inconclusive, ALOX12 inh inconclusive, Gal4-VP16 FLuc -9%, RORgamma inh 8% and DT40 TDP1 no CPT 16µM*.
COc1cccc(C(=O)C(C#N)=C(SC)SC)c1 was read as ELG1 DNA repair 8%, DT40 TDP1 CPT 2.6µM*, ALOX12 inh -29%, Gal4-VP16 FLuc inconclusive, RORgamma inh -100% and DT40 TDP1 no CPT 2.3µM*.
`CC(NC(=O)C12CC3CC(CC(C3)C1)C2)C(=O)N/N=C/C1=C(N2CCOCC2)C(=C\c2ccccc2)/CC1` (stereo not drawn) gave ELG1 DNA repair -7%, DT40 TDP1 CPT inconclusive, ALOX12 inh -25%, Gal4-VP16 FLuc -4%, RORgamma inh 21% and DT40 TDP1 no CPT 21µM*.
Screening Cc1cc(N2CCN(c3ccccc3)CC2)nc(-c2ccccc2O)n1 returned ELG1 DNA repair inconclusive, DT40 TDP1 CPT inconclusive, ALOX12 inh 9%, Gal4-VP16 FLuc 2%, RORgamma inh 3% and DT40 TDP1 no CPT inconclusive.
`Cc1ccc(C(=O)NCC2Cn3cccc3C(=O)N2C)cn1` (stereo not drawn) gave ALOX12 inh 43%.
